Assay outcomes: PubChem BioAssay, National Center for Advancing Translational Sciences (NCATS)
A selection: hits, their analogues and other compounds. The true share with any hit is near 6%.
D3 ag: qHTS of D3 Dopamine Receptor Agonist: qHTS; 410,000 compounds, 0.58% hits; D(3) dopamine receptor (Homo sapiens), P35462; AID 652048, 2013; max activation, %; D3R DiscoveRx beta-arrestin cells, luminescence, 90 min; in the data active means max activation above about 30%
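Agonist mode: compounds and dopamine controls were applied to plated cells for 90 min at 37 degrees C after an overnight attachment at 1500 cells/well. Luminescent read-out followed 30 - 60 minutes at room temperature with DiscoveRx detection reagent.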
D1 ag: Allosteric Agonists of the Human D1 Dopamine Receptor: qHTS; 360,000 compounds, 1% hits; D(1A) dopamine receptor (Homo sapiens), P21728; AID 504660, 2011; HEK293 T-REx D1 cells, calcium flux, agonist mode; activation, % at 2 µM; in the data active means activation above about 30%
Target sequence (P21728 whole entry, looked up): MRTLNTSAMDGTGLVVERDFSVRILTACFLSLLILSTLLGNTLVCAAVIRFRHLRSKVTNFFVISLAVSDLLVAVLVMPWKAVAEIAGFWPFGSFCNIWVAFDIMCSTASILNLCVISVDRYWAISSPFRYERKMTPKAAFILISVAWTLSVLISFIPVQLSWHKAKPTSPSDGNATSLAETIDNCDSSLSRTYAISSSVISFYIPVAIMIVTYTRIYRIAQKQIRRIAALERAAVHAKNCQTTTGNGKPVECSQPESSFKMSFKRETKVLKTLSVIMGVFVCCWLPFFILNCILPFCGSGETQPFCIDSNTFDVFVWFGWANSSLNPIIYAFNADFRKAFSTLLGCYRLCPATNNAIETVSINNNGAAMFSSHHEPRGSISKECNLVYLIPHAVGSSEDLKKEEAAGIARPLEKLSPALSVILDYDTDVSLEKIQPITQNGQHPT
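Inducible HEK293 T-REx D1 cells, force-coupled to calcium signalling, were plated at 4000 cells/well with tetracycline and held overnight at 30 C. After no-wash calcium dye loading, compound-evoked calcium rise over 180 s flagged agonists.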
D1 PAM: Potentiators of Human D1 Dopamine Receptor: qHTS; 360,000 compounds, 0.036% hits; potentiation, % at 10 µM; HEK293 TREx D1 cells, calcium flux, dopamine EC20 potentiation; in the data active means potentiation above about 30%
D1 antagonist: Antagonist of Human D 1 Dopamine Receptor: qHTS | D(1A) dopamine receptor (Homo sapiens), P21728 | 360,000 compounds, 3.2% hits | activity change, negative = inhibition, % at 10 µM | HEK293 TREx D1 cells, calcium flux, dopamine EC80; stronger effect = lower value | AID 504652, 2011; in the data active means activity change below about -30%
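Compound effects on dopamine-evoked calcium signalling were measured in tetracycline-induced HEK293 Trex D1 cells. Dopamine at EC80 followed a 180 s compound pre-read, and fluorescence was tracked kinetically for 180 s more.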
DRD3 antagonist: qHTS of D3 Dopamine Receptor Antagonist: qHTS; D3R cells, DiscoveRx beta-arrestin luminescence, antagonist mode; stronger effect = lower value; 360,000 compounds, 2.5% hits; D(3) dopamine receptor (Homo sapiens), P35462; max response, negative = inhibition, %; in the data active means max response below about -50%; inconclusive means no clear call, values can overlap the other calls
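Cells plated overnight at 1500 cells/well, then exposed to library compounds with dopamine controls for 90 minutes at 37 degrees C. DiscoveRx reagent added for 30–60 minutes at room temperature; luminescence read, quantitative HTS format.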
Numbers stand for hits.

Cc1ccc(C(=O)/C=C\C(=O)c2ccc(C)cc2)cc1 was read as D3 ag inactive, D1 ag inactive, D1 PAM inactive, D1 antagonist -38 and DRD3 antagonist inactive.
Screening Cc1ccc(S(=O)(=O)NNc2ccccc2)cc1 returned D3 ag inactive, D1 ag inactive, D1 PAM inactive, D1 antagonist inactive and DRD3 antagonist inactive.
For O=C(NCCCc1ccccc1)C1CCC(=O)N(Cc2ccc(Cl)cc2)C1 (centres undefined) the results were D3 ag inactive, D1 ag inactive, D1 PAM inactive, D1 antagonist -41.5 and DRD3 antagonist inactive.
Screening CCOC(=O)N1CCN(CC(O)COc2ccccc2C(C)C)CC1 (centres undefined) returned D3 ag inactive, D1 ag inactive, D1 PAM inactive, D1 antagonist inactive and DRD3 antagonist inactive.
`O=c1oc2c3c4c(cc2s1)CCCN4CCC3` gave D3 ag inactive, D1 ag inactive, D1 PAM inactive, D1 antagonist inactive and DRD3 antagonist inactive.
COC(=O)C(C(=O)OC)C1C=CCN(C(C)=O)C1 (centres undefined) was read as D3 ag inactive and DRD3 antagonist inactive.
Screening CC(=O)NC(c1ccccc1)c1nc(-c2ccc(C)c(C)c2)cs1 (centres undefined) returned D3 ag inactive and DRD3 antagonist inactive.
For Cn1cc(Br)c(-c2cccc(NC(=O)CCC(=O)O)c2)n1 the results were D3 ag inactive, D1 ag inactive, D1 PAM inactive, D1 antagonist -37 and DRD3 antagonist inactive.
Screening C#CCNC(=O)C1=C[C@@H](c2ccc(Br)cc2)C[C@@H](OCc2ccc(CO)cc2)O1 returned D3 ag inactive, D1 ag inactive, D1 PAM inactive, D1 antagonist -31 and DRD3 antagonist inactive.
`CC1CCC(NC(=O)CCC(=O)N2CC(C)Oc3ccccc32)CC1` (centres undefined) gave D3 ag inactive, D1 ag inactive, D1 PAM inactive, D1 antagonist inactive and DRD3 antagonist -91.7.
Screening COc1ccc(CNC(=O)C2(C)Cc3c(-c4cccc(NC(C)=O)c4)ccnc3O2)cc1OC (centres undefined) returned D3 ag inactive and DRD3 antagonist inactive.
Cc1cccc(NC(=S)NC2CC3CCC(C2)N3Cc2ccco2)c1C (centres undefined) was read as D3 ag inactive, D1 ag inactive, D1 PAM inactive, D1 antagonist inactive and DRD3 antagonist inactive.
For COc1ccc(/C=C(\NC(=O)c2ccccc2Cl)C(=O)NCCCC(=O)O)cc1 the results were D3 ag inactive, D1 ag inactive, D1 PAM inactive, D1 antagonist inactive and DRD3 antagonist inactive.
Screening Cc1ccc(S(=O)(=O)N/N=C\c2cn(-c3ccccc3)nc2-c2ccccc2)cc1 returned D3 ag inactive, D1 ag inactive, D1 PAM inactive, D1 antagonist inactive and DRD3 antagonist inactive.
Cc1ccc(NS(=O)(=O)c2ccc3c(c2)OCCCO3)cc1S(=O)(=O)N1CCOCC1 was read as D3 ag inactive, D1 ag inactive, D1 PAM inactive, D1 antagonist -35 and DRD3 antagonist inactive.
`Cc1ccc(C(=O)/C=C\NCc2ccccc2)cc1` gave D3 ag inactive, D1 ag inactive, D1 PAM inactive, D1 antagonist inactive and DRD3 antagonist inactive.
`CC1CCCCC1NC(=O)c1cccc(S(=O)(=O)N2CCN(Cc3ccccc3)CC2)c1` (centres undefined) gave D3 ag inactive, D1 ag inactive, D1 PAM inactive, D1 antagonist inactive and DRD3 antagonist inactive.
For O=C(NC1CCCC1)c1ccc2c(=O)n(Cc3ccccc3)c(SCc3ccccc3F)nc2c1 the results were D3 ag inactive, D1 ag inactive, D1 PAM inactive and D1 antagonist inactive.
Screening Cc1cc(SCC(=O)N2CCN(C(=O)c3ccco3)CC2)c(C)cc1Br returned D3 ag inactive, D1 ag inactive, D1 PAM inactive, D1 antagonist inactive and DRD3 antagonist inactive.
Screening COc1ccc(N2CCN(S(=O)(=O)CCNC(=O)c3ccco3)CC2)cc1 returned D3 ag inactive, D1 ag inactive, D1 PAM inactive, D1 antagonist inactive and DRD3 antagonist inactive.
Screening O=C(O)CCN1C(=O)C2C3c4ccccc4C(c4ccccc43)C2C1=O (centres undefined) returned D3 ag inactive, D1 ag inactive, D1 PAM inactive, D1 antagonist inactive and DRD3 antagonist inactive.
`Cc1nn(C)cc1CNC(=O)COc1ccc(Cl)cc1Cl` gave D3 ag inactive, D1 ag inactive, D1 PAM inactive, D1 antagonist -33 and DRD3 antagonist inactive.
For CCN1CCN(P2(=O)C=C(c3ccccc3)OC(c3ccccc3)=C2)CC1 the results were D3 ag inactive, D1 ag inactive, D1 PAM inactive, D1 antagonist inactive and DRD3 antagonist -81.
Screening Cc1ccc(COC(=O)c2ccc(-c3nnn(Cc4ccc(C)cc4)n3)cc2)cc1 returned D3 ag inactive, D1 ag inactive, D1 PAM inactive and D1 antagonist inactive.
`CN(Cc1ccccc1)Cc1c[nH]c2ccccc12` gave D3 ag inactive, D1 ag inactive, D1 PAM inactive, D1 antagonist -62 and DRD3 antagonist -82.
For CCC(=O)c1ccccc1OCCN1CCN(Cc2ccccc2)CC1 the results were D3 ag inactive, D1 ag inactive, D1 PAM inactive, D1 antagonist inactive and DRD3 antagonist -84.
For CN(C)c1ccc(C2N3CC4(C)CN2CC(C)(C3)C4O)cc1 (centres undefined) the results were D3 ag inactive, D1 ag inactive, D1 PAM inactive, D1 antagonist inactive and DRD3 antagonist inactive.
`CCCCN(C)C(=O)c1ccc(Nc2nc(C(N)COCc3ccccc3)cs2)nc1` (centres undefined) gave D3 ag inactive and DRD3 antagonist inactive.
`O=C(CCc1ccccc1)c1ccc2c(c1)OCCCO2` gave D3 ag inactive, D1 ag inactive, D1 PAM inactive, D1 antagonist inactive and DRD3 antagonist inactive.
Screening CCSc1nnc(C)n1-c1ccc(C(=O)O)cc1 returned D3 ag inactive, D1 ag inactive, D1 PAM inactive, D1 antagonist inactive and DRD3 antagonist -56.4.
Screening Brc1ccccc1OCCCCN1CCCCC1 returned D3 ag inactive, D1 ag inactive, D1 PAM inactive, D1 antagonist inactive and DRD3 antagonist -96.6.
Screening Cc1ccc(C)c(Sc2ccc(NC(=O)CCN3C(=O)NC4(CCCC4)C3=O)cc2)c1 returned D3 ag inactive, D1 ag inactive, D1 PAM inactive, D1 antagonist -33 and DRD3 antagonist inactive.
`CCOc1ccc(-n2c(=O)c3c(C)c(C)sc3n(Cc3cc(=O)n4cc(Cl)ccc4n3)c2=O)cc1` gave D3 ag inactive, D1 ag inactive, D1 PAM inactive and D1 antagonist -42.2.
